Compound activity from PubChem.
This is a sample that favours compounds with a hit; in the whole collection about 2.3% have one here.
Lassa entry inh: Lassa virus entry inhibition. Lassa virus pseudotype entry inhibition, cell reporter. Potency, µM (series often up to 37.9 µM), hits mostly inhibitors. hit rate 1.2% among 300,000. AID 540256; calls by dose curve; tested in HEK293 cells; note: nearly all actives have a fitted effect of over 50% in size
AMA1 RON2 block: inhibitors of Plasmodium falciparum AMA1-RON2 interaction | AlphaScreen AMA1-biotinylated RON2 peptide binding | Potency, µM (highest dose often 58.2 µM), hits mostly inhibitors | hit rate 0.2% among 360,000 | AID 720542; note: nearly all actives have a fitted effect of over 45% in size
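AMA1 (3D7) with his tag at 25 nM final met compounds first, then biotinylated RON2 peptide at 25 nM; detection used donor plus acceptor beads, 10 µg/mL apiece, read by AlphaScreen after 30 min at room temperature.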
AmpC inh detg: inhibitors of E. coli AmpC beta-lactamase with detergent. Potency, µM (top dose mostly 114 µM), most hits filed as inhibitors. AID 485294. hit rate 0.041% among 370,000. AmpC hydrolysis of nitrocefin, absorbance 480 nm, 0.01% Triton; note: nearly all actives have a fitted effect of over 25% in size
Target sequence (P00811 whole entry, looked up): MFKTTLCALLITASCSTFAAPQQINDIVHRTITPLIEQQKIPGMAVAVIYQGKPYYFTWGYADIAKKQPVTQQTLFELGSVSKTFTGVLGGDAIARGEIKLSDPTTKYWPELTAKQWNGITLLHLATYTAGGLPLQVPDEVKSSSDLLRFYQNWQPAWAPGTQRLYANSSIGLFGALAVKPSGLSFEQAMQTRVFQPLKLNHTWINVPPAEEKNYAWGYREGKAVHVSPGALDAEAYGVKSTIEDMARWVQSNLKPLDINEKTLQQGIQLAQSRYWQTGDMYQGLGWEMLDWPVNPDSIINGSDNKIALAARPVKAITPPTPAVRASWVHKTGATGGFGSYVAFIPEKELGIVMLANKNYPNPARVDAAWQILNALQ
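AmpC (5.3 nM in the dispensed reagent) in 20 mM phosphate pH 7.0 with 0.01% (detergent screen) or 0.0001% Triton X-100 was preincubated with compounds for 15 min at room temperature. Nitrocefin was then added from an 800 uM solution, and hydrolysis was followed at 480 nm.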
AmpC inh no detg: blocks E. coli AmpC beta-lactamase in detergent-free assay; Potency, µM (titrated, usually from 57.1 µM), actives largely listed as inhibitors; AID 485341; hit rate 0.52% among 330,000; AmpC nitrocefin hydrolysis, absorbance 480 nm, 0.0001% Triton; note: nearly all actives have a fitted effect of over 20% in size
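AmpC (5.3 nM in the dispensed reagent) in 20 mM phosphate pH 7.0 with 0.01% (detergent screen) or 0.0001% Triton X-100 was preincubated with compounds for 15 min at room temperature. Nitrocefin was then added from an 800 uM solution, and hydrolysis was followed at 480 nm.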
Marburg entry inh: blocks Marburg virus binding to or entry into cells; Marburg virus pseudotyped entry inhibition, cell reporter; Potency, µM (series often up to 37.8 µM), actives largely listed as inhibitors; hit rate 1.8% among 300,000; calls by dose curve; tested in HEK293 cells
Large screens that a line does not name were inactive; ! = a repeat was not active. Unless noted, calls come from the whole dose curve; as a rule, active = well fitted curve in the direction sought with a large enough effect; inconclusive = small, poorly fitted or top-dose-only effect, or another doubt; inactive = no such curve, though single readings can be large; an effect the other way counts as inactive or inconclusive.

O=C(c1cccc(S(=O)(=O)N2CCc3ccccc32)c1)N1CCN(c2ccccc2)CC1	Lassa entry inh 4µM, AMA1 RON2 block inconclusive, Marburg entry inh inconclusive
CCN1C(=NCc2ccc(OC)cc2)NC(c2cccc(C(F)(F)F)c2)C(C(=O)OC)=C1C (stereo not given)	none (no result: Lassa entry inh, AMA1 RON2 block, AmpC inh detg, AmpC inh no detg)
CCOC(=O)C1CCCN(Cc2nc(N)nc(Nc3ccc(Cl)cc3)n2)C1 (stereo not given)	Marburg entry inh 7.1µM
CC(C)c1ccc(S(=O)(=O)/N=C2/C=CC(=O)c3ccccc32)cc1	AmpC inh no detg 28.2µM (no result: Lassa entry inh, AMA1 RON2 block, Marburg entry inh)
COc1ccc(N2CCN(c3ncnc4scc(-c5ccccc5)c34)CC2)cc1	AMA1 RON2 block inconclusive, Marburg entry inh inconclusive
CCOC(=O)OC[C@H]1O[C@H](c2cc(C)cc(C)c2)C=C[C@@H]1OC(=O)OCC	none (no result: Lassa entry inh, AMA1 RON2 block, AmpC inh detg, AmpC inh no detg)
COc1ccc(CCNC(=O)C(=O)NCC(c2ccco2)S(=O)(=O)c2ccccc2)cc1OC (stereo not given)	none (no result: AMA1 RON2 block, AmpC inh no detg, Marburg entry inh)
Cc1cc(S(=O)(=O)Nc2ccc(C(=O)NCC3(N4CCCCC4)CCCCC3)cc2)ccc1F	Lassa entry inh inconclusive, Marburg entry inh 11µM
CCOC(=O)c1c(-c2ccccc2)oc2ccc(OC(C)=O)cc12	Lassa entry inh inconclusive
CCc1sc(Nc2ccc(C)cc2Br)nc1-c1cc2cccc(OC)c2oc1=O	Lassa entry inh inconclusive (no result: AMA1 RON2 block, AmpC inh no detg, Marburg entry inh)
COc1ccccc1NC(=O)C1=C(C)Nc2nnnn2C1c1ccc(C(F)(F)F)cc1 (stereo not given)	none (no result: AMA1 RON2 block, AmpC inh no detg)
COc1ccc([C@]23Cc4cc(OC)c(OC)cc4[C@H](O2)C2=C(CC4(CCCCC4)OC2=O)O3)cc1	none (no result: Lassa entry inh, AMA1 RON2 block, AmpC inh detg, AmpC inh no detg)
COc1ccc(NS(=O)(=O)c2cc(N/C(=N\S(=O)(=O)c3ccccc3)c3ccc(F)cc3)ccc2Cl)cc1	Lassa entry inh inconclusive, AmpC inh no detg inconclusive, Marburg entry inh 12µM
CSc1ccccc1NC(=O)c1noc2c1CCC2	AmpC inh detg 25µM
c1ccc(CN2CCC(Nc3nc(-c4cccs4)nc4ccccc34)CC2)cc1	Lassa entry inh inconclusive, AmpC inh detg inconclusive, Marburg entry inh 11.6µM
CNC(=O)Oc1ccc(-c2cn3cc(C)ccc3n2)cc1	Lassa entry inh 0.32µM, AmpC inh detg inconclusive, Marburg entry inh 0.65µM
O=C(Nc1cccc(Cl)c1)c1ccc2nc(CCc3ccccc3)oc2c1	none (no result: AMA1 RON2 block, AmpC inh no detg, Marburg entry inh)
COc1ccc(/C=N/NC(=O)c2sc(C)nc2C)cc1	Lassa entry inh inconclusive
COC(=O)C1=CN(Cc2ccc(OC)cc2)C=C(C(=O)OC)C1c1ccsc1	Lassa entry inh 10µM, Marburg entry inh inconclusive
COc1ccc(NC(=O)C(=O)NNC(=O)C(C)Oc2ccc(Cl)cc2Cl)cc1 (stereo not given)	Lassa entry inh inconclusive, AmpC inh no detg 31.6µM, Marburg entry inh inconclusive
CCN(CC)CCOC(=O)c1ccc(N/C=C(/C#N)c2nc(-c3ccc(OC)cc3)cs2)cc1	AMA1 RON2 block inconclusive, Marburg entry inh 4µM
CC(=O)c1sc(NCc2ccc(C)cc2)nc1C	Lassa entry inh inconclusive, Marburg entry inh 10µM
Cc1cccc(C(=O)Nc2cccc(OCc3cc(=O)n4c(C)csc4n3)c2)c1	none (no result: AMA1 RON2 block, AmpC inh no detg)
O=C(c1cccc(F)c1)N1CCC(c2c[nH]c3ccccc23)(c2c[nH]c3ccccc23)CC1	Marburg entry inh inconclusive (no result: AMA1 RON2 block, AmpC inh no detg)
CCOC(=O)c1cnc(S[C@@H]2CC(=O)N(c3cccc(OC)c3)C2=O)nc1N	none (no result: Lassa entry inh, AMA1 RON2 block, AmpC inh detg, AmpC inh no detg)
Cc1cc(Sc2nc(N)ncc2[N+](=O)[O-])ncn1	Marburg entry inh inconclusive
O=C(Cc1ccc(Cl)c(Cl)c1)N1CCCCC1CN1CCCC1 (stereo not given)	Lassa entry inh inconclusive, Marburg entry inh 8.9µM (no result: AMA1 RON2 block, AmpC inh detg, AmpC inh no detg)
Cc1cc(C(=O)Nn2c(-c3ccc(Br)cc3)nc3ccccc3c2=O)ccc1[N+](=O)[O-]	AmpC inh no detg 14.1µM, Marburg entry inh inconclusive
O=C(Nc1ccc(F)cc1F)c1ccc2c(c1)OCCO2	Lassa entry inh inconclusive, AmpC inh detg inconclusive, Marburg entry inh 2.82µM
O=C(/C=C\NCC(=O)c1ccccc1)c1ccc(F)cc1	AmpC inh no detg 18µM
N#CCC(=O)N/N=C\c1cccc(OC/C=C/c2ccccc2)c1	Lassa entry inh inconclusive, AmpC inh no detg 13µM, Marburg entry inh inconclusive
CCCCN(C)c1nnc(NC(=O)Nc2cccc(C(C)=O)c2)s1	none (no result: AMA1 RON2 block, AmpC inh no detg)
C=C1C(C)C2C(Cc3ccccc3)NC(=O)C23C(OC(C)=O)C=CC(C)(O)CC(C)CC=CC3C1O (stereo not given)	Lassa entry inh 2.24µM, Marburg entry inh 3.98µM (no result: AmpC inh detg, AmpC inh no detg)
c1cnc2ccc(-c3ccc4ncccc4c3)cc2c1	Lassa entry inh 4.47µM, AmpC inh detg inconclusive, Marburg entry inh inconclusive
CCn1c([N+](=O)[O-])nc2c1c(=O)[nH]c(=O)n2C	Lassa entry inh 18µM, Marburg entry inh inconclusive
CCOC(=O)c1c(S(=O)(=O)NCC(=O)N2CCN(c3cccc(Cl)c3)CC2)c(C)n(C)c1C	none (no result: AMA1 RON2 block, AmpC inh no detg, Marburg entry inh)
COc1ccc(N2CCN(c3ncnc4scc(-c5ccc(F)cc5)c34)CC2)cc1	AMA1 RON2 block 13µM, AmpC inh detg inconclusive, Marburg entry inh inconclusive
c1cncc(-c2nc(NCC3CCCO3)c3ccccc3n2)c1 (stereo not given)	Lassa entry inh inconclusive, Marburg entry inh inconclusive
COc1ccc(OC)c(N(CC(=O)NCc2ccccc2)S(=O)(=O)c2ccccc2)c1	Marburg entry inh inconclusive (no result: AMA1 RON2 block, AmpC inh no detg)
